Screening results (PubChem BioAssay)
In the library only some 6.8% were active in any assay of this set; here they are far more common.
Pf Dd2 growth = P. falciparum Dd2 growth inhibitors, primary screen, SYBR Green fluorescence, single dose replicates; 72 h; active compounds read low; activity change, % at 10 µM; hit rate 2.3% among 94,000; AID 1159554, 2015; in the data active = activity change below about -80%; inconclusive = no clear call, values can overlap the other calls
T cruzi growth-1 = T. cruzi intracellular proliferation inhibitors, primary screen, cell-based, beta-gal Tulahuen parasites, NIH3T3 host, luminescence; T. cruzi beta-gal in NIH3T3, GalScreen luminescence, 90 h; inhibition, % at 8.34 µM; hit rate 5.9% among 77,000;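 active = mean inhibition above about 93%, with at least 55% of replicates each passing it, limit read from the data, passing the limit was not always enough; inconclusive = only one of those two conditions holds; inactive = neither condition holds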
C diff HTS = C. difficile growth inhibitors, primary screen, HTS. hit rate 0.25% among 86,000. growth activity, negative = inhibition, % at 16 µg/mL (by protocol). Clostridium difficile clinical isolate growth, OD600, 24 h; active compounds read low;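 active = mean growth activity at or below -80% and every replicate also at or below -80%; inconclusive = mean at or below -80% but some replicate above -80%; inactive = mean growth activity above -80%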
T cruzi growth-2 = T. cruzi intracellular proliferation inhibitors, confirmation, cell-based, NIH3T3 host, beta-gal parasite, luminescence, cherry-pick | shares compounds with T cruzi growth-1 | T. cruzi beta-gal in NIH3T3, GalScreen luminescence, 90 h | inhibition, % at 8.35 µM | hit rate 72% among 5,600;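 active = mean replicate inhibition above about 95% and at least 55% of replicates individually reaching it, limit read from the data; inconclusive = only one of the two criteria is met; inactive = neither criterion is met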
T cruzi growth-3 = inhibitors of intracellular T. cruzi replication, confirmation, NIH3T3 host cells, beta-gal parasites, cherry-pick, set 2 | AID 651740, 2012 | inhibition, % at 2.09 µM | hit rate 21% among 5,600 | shares compounds with T cruzi growth-1 | T. cruzi beta-gal in NIH3T3, GalScreen luminescence, 90 h;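 active = mean inhibition above about 95%, with at least 55% of replicates also reaching it, limit read from the data; inconclusive = meets just one of the two conditions; inactive = meets neither condition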
NIH3T3 tox = cytotoxicity in mouse NIH/3T3 fibroblasts, confirmation, cytotoxicity control for T. cruzi proliferation inhibitor project, cell-based, cherry-pick, single point | shares compounds with T cruzi growth-1 | AID 651742, 2012 | NIH/3T3 viability, CellTiter-Glo ATP luminescence, 90 h | cytotoxicity (signal decrease), % at 8.35 µM | hit rate 14% among 5,600;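 active = mean signal decrease across replicates above about 35% based on untreated-well scatter, with enough replicates individually passing, limit read from the data; inconclusive = no rule stated though some were filed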
3T3 cytotox 2 = NIH/3T3 fibroblast cytotoxicity, confirmation, cytotoxicity control, cell-based, cherry-pick, single point, set 2; shares compounds with T cruzi growth-1; NIH/3T3 viability, CellTiter-Glo ATP luminescence, 90 h; inhibition, % at 24.9 µM; hit rate 56% among 5,600;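 active = mean loss of cell viability signal at or above a set limit, and enough replicates individually reaching it; inconclusive = meets only the mean limit or only the replicate share; inactive = meets neither condition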
A number is an active result; ! = repeats disagree.

C[C@@H]1CN([C@@H](C)CO)C(=O)c2cc(NC(=O)CCC(F)(F)F)ccc2O[C@H]1CN(C)CC1CCCCC1 was read as Pf Dd2 growth inactive, T cruzi growth-1 inactive and C diff HTS inactive.
CO[C@@H]1CN(C)C(=O)c2ccc(NC(=O)Nc3cccc(F)c3)cc2OC[C@H](C)NC[C@H]1C was read as Pf Dd2 growth -82, T cruzi growth-1 102, T cruzi growth-2 inactive, T cruzi growth-3 inactive, NIH3T3 tox inactive and 3T3 cytotox 2 inactive.
For CCCNC(=O)N1CC2(C1)CN(C(C)=O)[C@@H](CO)c1[nH]c3cc(OC)ccc3c12 the results were Pf Dd2 growth inactive and C diff HTS inactive.
`O=C(NCc1ccncc1)[C@@H]1[C@@H](CO)[C@@H]2Cn3c(ccc(-c4cccnc4)c3=O)[C@@H]2N1C(=O)C1CC1` gave Pf Dd2 growth inactive, T cruzi growth-1 inactive and C diff HTS inactive.
`CCCC#Cc1ccc([C@H]2[C@@H](C#N)N(C(=O)C3CCCC3)[C@@H]2CO)cc1` gave Pf Dd2 growth inactive, T cruzi growth-1 103, C diff HTS inactive, T cruzi growth-2 100, T cruzi growth-3 104, NIH3T3 tox inactive and 3T3 cytotox 2 inactive.
COc1ccc(NC(=O)N[C@@H]2CC[C@H](CCNC(=O)Nc3cc(F)ccc3F)O[C@@H]2CO)cc1 was read as Pf Dd2 growth inactive, T cruzi growth-1 inactive and C diff HTS inactive.
Screening CN1c2ccc(-c3cccc(F)c3)cc2[C@@H]2[C@@H](CCN2C(=O)C2CC2)[C@H]1CO returned Pf Dd2 growth inactive, T cruzi growth-1 100, C diff HTS inactive, T cruzi growth-2 102, T cruzi growth-3 101, NIH3T3 tox inactive and 3T3 cytotox 2 91.
CC(C)NC(=O)N(C)C[C@@H]1Oc2ccc(NC(=O)NC3CCCCC3)cc2CC(=O)N([C@@H](C)CO)C[C@H]1C was read as Pf Dd2 growth inactive, T cruzi growth-1 inactive and C diff HTS inactive.
For CO[C@H]1CN(C)C(=O)c2ccc(NC(=O)Nc3ccc(C(F)(F)F)cc3)cc2OC[C@@H](C)NC[C@H]1C the results were Pf Dd2 growth inactive and T cruzi growth-1 inactive.
C[C@@H]1CN([C@@H](C)CO)C(=O)c2cc(C#C[C@@H](C)O)cnc2O[C@@H]1CN(C)C(=O)c1ccccc1 was read as Pf Dd2 growth inactive, T cruzi growth-1 inactive and C diff HTS inactive.
For O=S(=O)(c1ccccc1)N1CCCCN2[C@H](CO)[C@H](c3ccc(C#CC4CCCC4)cc3)[C@@H]2C1 the results were Pf Dd2 growth inactive, T cruzi growth-1 inactive and C diff HTS inactive.
`CCCC#Cc1ccc2c(c1)O[C@H](CN(C)Cc1ccncc1)[C@H](C)CN([C@H](C)CO)S2(=O)=O` gave Pf Dd2 growth inactive, T cruzi growth-1 114, C diff HTS inactive, T cruzi growth-2 103, T cruzi growth-3 inactive, NIH3T3 tox 37 and 3T3 cytotox 2 inconclusive.
`C[C@H](CO)N1C[C@H](C)[C@@H](CN(C)C(=O)Nc2ccc3c(c2)OCO3)Oc2cc(C#Cc3ccccc3)ccc2S1(=O)=O` gave Pf Dd2 growth inactive, T cruzi growth-1 131, C diff HTS inactive, T cruzi growth-2 104, T cruzi growth-3 inactive, NIH3T3 tox inactive and 3T3 cytotox 2 inactive.
For CCCC#Cc1ccc2c(c1)O[C@H](CN(C)C(=O)C1CCC1)[C@@H](C)CN([C@H](C)CO)S2(=O)=O the results were Pf Dd2 growth inactive, T cruzi growth-1 inconclusive, C diff HTS inactive, T cruzi growth-2 inconclusive, T cruzi growth-3 inactive, NIH3T3 tox inactive and 3T3 cytotox 2 inactive.
`C[C@H]1CCCCO[C@@H](CN(C)Cc2ccc(C(F)(F)F)cc2)[C@@H](C)CN([C@@H](C)CO)C(=O)c2cc(NC(=O)CCC(F)(F)F)ccc2O1` gave Pf Dd2 growth inactive, T cruzi growth-1 inactive and C diff HTS inactive.
COc1ccc(CN(C)C[C@H]2Oc3ccc(NC(=O)C4CC4)cc3CC(=O)N([C@H](C)CO)C[C@H]2C)cc1 was read as Pf Dd2 growth inactive, T cruzi growth-1 inactive and C diff HTS inactive.
CCCC#Cc1ccc([C@@H]2[C@H](C#N)N(C(=O)C3CCC3)[C@H]2CO)cc1 was read as Pf Dd2 growth inactive, T cruzi growth-1 inconclusive, C diff HTS inactive, T cruzi growth-2 101, T cruzi growth-3 105, NIH3T3 tox inactive and 3T3 cytotox 2 30.
For O=C(C1CCC1)N1CCCCN2[C@H](C1)[C@H](c1ccc(C#CC3(O)CCCC3)cc1)[C@@H]2CO the results were Pf Dd2 growth inactive, T cruzi growth-1 inactive and C diff HTS inactive.
For CN(C)c1ccc2c(c1)[C@@H]1C[C@@H](CC(=O)N3CCc4ccccc4C3)O[C@@H](CO)[C@@H]1O2 the results were Pf Dd2 growth -86, T cruzi growth-1 135, C diff HTS inactive, T cruzi growth-2 inactive, T cruzi growth-3 inactive, NIH3T3 tox inactive and 3T3 cytotox 2 inactive.
CCCC#Cc1ccc([C@H]2[C@@H](C#N)N(C(=O)C3CCCC3)[C@H]2CO)cc1 was read as Pf Dd2 growth inactive, T cruzi growth-1 98, C diff HTS inactive, T cruzi growth-2 inactive, T cruzi growth-3 106, NIH3T3 tox inactive and 3T3 cytotox 2 43.
Screening C[C@@H]1CN([C@@H](C)CO)C(=O)Cc2cc(NC(=O)C3CCCCC3)ccc2O[C@H]1CN(C)S(=O)(=O)c1cn(C)cn1 returned Pf Dd2 growth inactive, T cruzi growth-1 inactive and C diff HTS inactive.
CC(=O)N(C)C[C@H]1Oc2cc(-c3ccc(F)cc3)ccc2S(=O)(=O)N([C@@H](C)CO)C[C@H]1C was read as Pf Dd2 growth inactive, T cruzi growth-1 inactive and C diff HTS inactive.
COc1ccc2c3c(n(C)c2c1)[C@@H](CO)N(CC1CC1)CC31CN(C(=O)c2ccc(F)cc2)C1 was read as Pf Dd2 growth inactive and C diff HTS inactive.
For C[C@@H]1CN([C@H](C)CO)C(=O)c2cc(NC(=O)Nc3ccccc3)ccc2O[C@@H](C)CCCCO[C@@H]1CN(C)CC1CCCCC1 the results were Pf Dd2 growth inconclusive, T cruzi growth-1 inactive and C diff HTS inactive.
Screening C[C@H](CO)N1C[C@H](C)[C@@H](CN(C)S(C)(=O)=O)Oc2cc(C#Cc3ccc(F)cc3)ccc2S1(=O)=O returned Pf Dd2 growth inactive, T cruzi growth-1 106, C diff HTS inactive, T cruzi growth-2 109, T cruzi growth-3 inactive, NIH3T3 tox inactive and 3T3 cytotox 2 52.
